In the supplement of paper PMC7156485:
“And” between values parts separate entries of the source, which are not always exact repeats. Equal entries are not always repeated. ± gives the standard deviation of the averaged measurements.

Assays:
Details in all cases: concentration: 10 µM; 24 h
[1] = test system: HCC1569; experiment: cell number relative to DMSO (% of DMSO); higher = more cells (less growth inhibition / toxicity)
Method in brief: (§1)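 H1.0 nuclear intensity or cell number is expressed as percent of the plate control, with the median of replicates taken. HCC1569 and TDF cells were treated with compounds at 10 µM for 24 h at 37 °C, in triplicate, then fixed and immunostained for H1.0 with DAPI as a nuclear stain. HCC1569 values were smoothed to correct for positional effects.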

[2] = test system: TDF; experiment: as above
Method in brief: as §1

[3] = test system: TDF; experiment: H1.0 immunofluorescence intensity relative to DMSO (% of DMSO); higher = stronger H1.0 induction, active = 120 or more
Method in brief: as §1

[4] = test system: HCC1569; experiment: H1.0 immunofluorescence intensity relative to DMSO (% of DMSO); higher = stronger H1.0 induction, active = 140 or more
Method in brief: as §1
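For H1.0 immunofluorescence intensity relative to DMSO in this document: TDF is a line of transformed human dermal fibroblasts of mesenchymal origin.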
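For cell number relative to DMSO in this document: TDF denotes transformed human dermal fibroblasts of mesenchymal origin.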

Row | Structure (SMILES) | cell number [1] | cell number [2] | H1.0 immunofluorescence intensity [3] | H1.0 immunofluorescence intensity [4]
1 | Cl.c1ccc2nc(C3=NCCN3)ccc2c1 [BU224 hydrochloride] | 101 | 110 | 95 (inactive) | 100 (inactive)
2 | O=C(CCCN1CCN(c2ccccn2)CC1)c1ccc(F)cc1 [Azaperone] | 98.6 | 112 | 96.7 (inactive) | 103 (inactive)
3 | c1ccc(-c2ccccn2)nc1 [2,2'-Bipyridyl] | 107 | 95 | 104 (inactive) | 102 (inactive)
4 | Cc1ccc(NC(=O)CCCCCC(=O)Nc2ccccc2N)cc1 [N~1~-(2-aminophenyl)-N~7~-(4-methylphenyl)heptanediamide] | 96.1 | 70.6 | 113 (inactive) | 214 (active)
5 | Cc1ccc(F)cc1C(=O)Nc1ccc(C(=O)N2Cc3cccn3Cc3ccccc32)c(Cl)c1 | 91.6 | 95.3 | 93.2 (inactive) | 131 (inactive)
6 | NC(=O)Nc1cc(-c2cccc(F)c2)sc1C(=O)NC1CCCNC1 (stereo not given) | 19.9 | 1.8 |  | 60.3 (inactive)
7 | COc1ccc(CCN(C)CCCC(C#N)(c2ccc(OC)c(OC)c2)C(C)C)cc1OC (stereo not given) [Verapamil] |  |  | 90.6 (inactive) | 98.6 (inactive)
8 | C[n+]1cc2c3c(ccc2c2ccc4cc5c(cc4c21)OCO5)OCO3.[Cl-] [Sanguinarine chloride] | 15.1 | 0.53 |  | 178 (active)
9 | COS(=O)(=O)[O-].C[n+]1c2ccccc2nc2ccccc21 [5-methylphenazin-5-ium methyl sulfate] | 28.1 | 4.9 |  | 688 (active)
10 | CC(=O)C1(O)Cc2c(O)c3c(c(O)c2C(OC2CC(N)C(O)C(C)O2)C1)C(=O)c1ccccc1C3=O (stereo not given) [Idarubicin] | 49.1 ± 12 | 5.14 ± 3 |  | 584 (active)
11 | Cc1ccccc1N(C)C(=O)c1ccc(S(=O)c2nccs2)c([N+](=O)[O-])c1 (stereo not given) | 9.73 | 4.15 |  | 131 (inactive)
12 | CCCCCCCCCCCCCCCCCCOCC(COP(=O)([O-])OCC[N+](C)(C)C)OC (stereo not given) | 51.3 and 99.9 |  | 225 (active) and 85.1 (inactive) | 162 (active) and 103 (inactive)
13 | CC(C=CC1=C(C)CCCC1(C)C)=CC=CC(C)=CC(=O)O [Retinoic acid] | 104 | 102 | 95.8 (inactive) | 120 (inactive)
14 | O=S(=O)(NCc1cccc2ccccc12)c1cc(Cl)c(Oc2cccc(N3CCNCC3)c2)s1 | 8.55 | 0.28 |  | 122 (inactive)
15 | Cc1[nH]nc2ccc(-c3cncc(OCC(N)Cc4ccccc4)c3)cc12 (stereo not given) | 58.8 | 2.19 |  | 92 (inactive)
16 | O=C(O)C(=Cc1c(C(=O)O)[nH]c2cc(Cl)cc(Cl)c12)c1ccccc1 | 105 | 109 | 95.3 (inactive) | 85 (inactive)
17 | C=CC(=O)N1C/C(=C\c2ccc([N+](=O)[O-])cc2)C(=O)/C(=C/c2ccc([N+](=O)[O-])cc2)C1 [1-acryloyl-3,5-bis((E)-4-nitrobenzylidene)piperidin-4-one] | 17.5 | 0.39 |  | 145 (active)
18 | Cc1cc(Nc2ccc(NC(=O)c3ccc(Nc4ccnc5ccccc45)cc3)cc2)nc(N)n1 | 13.5 | 0.96 |  | 83.8 (inactive)
19 | Nc1ncnc2c1nc(N)n2[C@@H]1O[C@H](CO)[C@@H](O)[C@H]1O | 25.5 | 2.02 |  | 76.3 (inactive)
20 | CCN(CC)CCCC(C)Nc1cc(/C=C/c2ccccc2Cl)nc2cc(Cl)ccc12 (stereo not given) | 6.31 | 1.01 |  | 102 (inactive)
21 | CCC(C)(C)C(=O)OC1CC(C)C=C2C=CC(C)C(CCC3CC(O)CC(=O)O3)C21 (stereo not given) [Simvastatin] |  |  | 120 (inactive) | 106 (inactive)
22 | CC1(C)C(C(=O)O)N2C(=O)CC2S1(=O)=O (stereo not given) [Sulbactam] |  |  | 95.9 (inactive) | 108 (inactive)
23 | CCN(CC)CCNC(=O)c1c(C)[nH]c(C=C2C(=O)Nc3ccc(Cl)cc32)c1C | 22.9 | 1.9 |  | 213 (active)

Row | Structure (SMILES) | cell number [1] | cell number [2] | H1.0 immunofluorescence intensity [3] | H1.0 immunofluorescence intensity [4]
24 | CCN(CC)CCCC(C)Nc1c2ccc(Cl)cc2nc2ccc(OC)cc12.Cl.Cl (stereo not given) [Quinacrine dihydrochloride] | 67.6 | 4.99 |  | 133 (inactive)
25 | O=C(O)C1=CC(O)C(O)C(O)C1 (stereo not given) [Shikimic acid] |  |  | 97.5 (inactive) | 100 (inactive)
26 | COc1ccc(CCN(C)CCCC(C#N)(c2ccc(OC)c(OC)c2)C(C)C)cc1OC.Cl (racemic) |  |  | 99.2 (inactive) | 95.5 (inactive)
27 | CC(C)C(CO)Nc1nc(Nc2cc(N)cc(Cl)c2)c2ncn(C(C)C)c2n1 (stereo not given) | 60.6 | 45.9 | 111 (inactive) | 177 (active)
28 | CN(C)CCCN1c2ccccc2Sc2ccc(C(F)(F)F)cc21.Cl [Triflupromazine hydrochloride] |  |  | 110 (inactive) | 113 (inactive)
29 | Clc1ccc(N/N=C(\c2ccccc2)c2ccccn2)nc1 | 73.1 | 1.54 |  | 111 (inactive)
30 | Cc1c(C(=O)NN2CCCCC2)nn(-c2ccc(Cl)cc2Cl)c1-c1ccc(I)cc1 |  |  | 92 (inactive) | 96.5 (inactive)
31 | CCOC(=O)N1CCC(=C2c3ccc(Cl)cc3CCc3cccnc32)CC1 [Loratadine] |  |  | 98.3 (inactive) | 103 (inactive)
32 | O=C(c1ccc(Nc2nccc(-c3cc4ccccc4s3)n2)cc1)N1CCC(N2CCCC2)CC1 | 61.6 | 3.45 |  | 174 (active)
33 | O=C(NC1=CNNC1=C1N=c2ccc(CN3CCOCC3)cc2=N1)NC1CC1 | 23.5 | 2.95 |  | 58.9 (inactive)
34 | O=C1c2ccccc2-c2nc3nnnn3nc21 [PDK1/Akt/Flt Dual Pathway Inhibitor] | 41.8 | 3.4 |  | 56.9 (inactive)
35 | c1cc(-c2cnn3cc(-c4ccc(N5CCNCC5)cc4)cnc23)c2cccnc2c1 | 22.7 | 0.96 |  | 100 (inactive)
36 | Cc1ccc([N+](=O)[O-])cc1S(=O)(=O)N(C)N=Cc1cnc2ccc(Br)cn12.Cl.O.O [PI 3-Ka Inhibitor VIII] | 45.7 | 4.97 |  | 125 (inactive)
37 | N#Cc1ccc2c(c1)CCN(CCC1CCC(NC(=O)c3ccnc4ccccc34)CC1)C2 (stereo not given) |  |  | 90.6 (inactive) | 158 (active)
38 | CCOC(=O)c1csc(Nc2ccc(Cl)cc2)n1 [ethyl 2-(4-chloroanilino)-1,3-thiazole-4-carboxylate] | 97 | 99.4 | 99.7 (inactive) | 113 (inactive)
39 | C[C@H](C(=O)O)c1cccc(C(=O)c2ccccc2)c1 [(S)-(+)-Ketoprofen] |  |  | 99 (inactive) | 100 (inactive)
40 | S=C([S-])N1CCCC1.[NH4+] [Ammonium pyrrolidinedithiocarbamate] | 87.9 | 1.9 |  | 126 (inactive)
41 | CC(CC(c1ccccc1)c1ccccc1)NC(C)(C)C.Cl (stereo not given) [N-(tert-butyl)-4,4-diphenyl-2-butanamine hydrochloride] | 97.9 | 97.5 | 99.1 (inactive) | 101 (inactive)
42 | CCCN(CCC)CCc1cccc2c1CC(=O)N2.Cl [Ropinirole hydrochloride] | 101 | 95.8 | 96.1 (inactive) | 101 (inactive)
43 | NC(Cn1ccc(=O)c(O)c1)C(=O)O [L-Mimosine] | 101 | 86.3 | 105 (inactive) | 102 (inactive)
44 | COc1ccc(Cn2cc(C(=O)O)c(=O)c3ccccc32)cc1 |  |  | 98.8 (inactive) | 116 (inactive)
45 | CC(C(=O)O)c1cccc(C(=O)c2ccccc2)c1 (stereo not given) [Ketoprofen] |  |  | 88.8 (inactive) | 101 (inactive)
